Common to all, as to assay: qHTS profiling for inhibitors of Plasmodium falciparum proliferation (AID 504749); further: nearly all actives have a fitted effect of over 60% in size
Holding throughout (settings): P. falciparum in erythrocytes, SYBR Green DNA, 72 h; series mostly up to 28.7 µM
On the technique in general: qHTS replaces the single test concentration by a dilution series.

For one assay, the system named is DFO2036. The essentials: (§1)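 Parasite proliferation within erythrocytes, 72 h exposure. Endpoint: SYBR Green I fluorescence after overnight lysis at room temperature. Controls: 0.29 uM artemisinin, DMSO.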
Another assay concerns DIV14. The procedure, abridged:
as §1

A further assay has as its system DIV17. The procedure, abridged: as §1
In the next assay the test system is GB4. The procedure, abridged:
as §1

The test system of another assay is ICS. The essentials:
as §1

Another assay relates to PC26. The essentials: as §1
A further assay relates to DIV30. The procedure, abridged: as §1
For another assay, the system named is Dd2. The essentials:
as §1

The test system of another assay is ECU. The procedure, abridged: as §1
In another assay the test system is FAB9. The procedure, abridged: as §1
For the next assay, the system named is HB3. The essentials:
as §1

For another assay, the system named is JCK. The procedure, abridged: as §1
In a further assay the test system is N140. The essentials:
as §1

For another assay, the system named is P93_24. The essentials:
as §1

A further assay concerns P94_40. The essentials:
as §1

Another assay relates to PAD. The essentials: as §1
For another assay, the system named is PC15. The procedure, abridged:
as §1

The next assay deals with PC49. The procedure, abridged:
as §1

Another assay concerns SC27B. The essentials:
as §1

The test system of the next assay is TAB109. The procedure, abridged:
as §1

Potency data for 12 molecules are collected here from PubChem BioAssay (NCATS).

Results filed as inconclusive are left out. Active and inactive are the calls of the source. The call rests on the fitted dose curve; in most records, active means well fitted inhibition curve with a large enough effect; inconclusive means small, poorly fitted or top-dose-only effect; inactive means flat fitted curve, though single readings scatter.
Potency means the concentration at half of the fitted maximal effect.

`NC(N)=NC(=O)Cc1c(Cl)cccc1Cl`: the Potency with DFO2036 is 10 µM (active); with GB4, 6.75 µM (active); with ICS, 7.94 µM (active); in the assay with PC26, 7.57 µM (active). Further, the Potency result in the assay on DIV14 and in the assay with DIV17 was “inactive” in each case.
Turning to `CCCOc1ccccc1-c1nc2n[nH]nc2c(=O)[nH]1`, the Potency result in the assay with DFO2036, in the assay with DIV14, in the assay on DIV17, in the assay with DIV30, with Dd2 and with ECU was “inactive” each time. The Potency result with FAB9, in the assay with GB4, in the assay on HB3, in the assay with JCK, with N140 and with P93_24 was “inactive” throughout. The Potency entry in the assay on P94_40, with PAD, with PC15, in the assay on PC26, in the assay on PC49 and with SC27B was “inactive” each time. Also, the Potency result in the assay on TAB109 was “inactive”.
As to `CC(=O)Nc1nnc(S(N)(=O)=O)s1`, the Potency result in the assay with DFO2036, with DIV17, in the assay on DIV30, in the assay with Dd2, in the assay with ECU and with FAB9 was “inactive” in each case. For the same molecule, the Potency result in the assay on GB4, in the assay with HB3, with ICS, in the assay with JCK, in the assay on N140 and in the assay on P93_24 was “inactive” in each case. Besides, the Potency entry in the assay with P94_40, in the assay on PAD, in the assay with PC15, with PC26, with PC49 and with SC27B was “inactive” each time. In the assay with TAB109, the Potency result was “inactive”.
As for `CNC1(C)C2CCC(C2)C1(C)C` (stereo not drawn), the Potency result in the assay with DFO2036, in the assay with DIV14, in the assay with DIV17, with DIV30, with ECU and in the assay with FAB9 was “inactive” throughout. In addition, the Potency entry in the assay on HB3, in the assay on ICS, in the assay on JCK, in the assay on N140, with P93_24 and in the assay on P94_40 was “inactive” throughout. Besides, the Potency entry in the assay with PAD, with PC15, in the assay on PC26, in the assay on PC49, with SC27B and with TAB109 was “inactive” throughout. In addition, the Potency in the assay on GB4 is 10.7 µM (active).
`CCNC(=O)N1CCN(CCCC(c2ccc(F)cc2)c2ccc(F)cc2)CC1`: the Potency was 2.51 µM (active) in the assay on DFO2036; 7.57 µM (active) with DIV14; 13.5 µM (active) in the assay with DIV17; 6.75 µM (active) with DIV30; 2 µM (active) in the assay with Dd2; 2.51 µM (active) in the assay on ECU. For the same molecule, the Potency in the assay with FAB9 is 3.98 µM (active); in the assay with GB4, 10.7 µM (active); in the assay with HB3, 4.47 µM (active); in the assay on ICS, 2.82 µM (active); with JCK, 10 µM (active); in the assay with N140 it was 2.82 µM (active). The Potency is 2 µM (active) with P93_24; 2.82 µM (active) in the assay with P94_40; 3.55 µM (active) in the assay with PAD; 3.55 µM (active) in the assay with PC15; 4.78 µM (active) in the assay with PC26; 0.891 µM (active) with PC49. Moreover, the results for the Potency in the assay on SC27B and in the assay on TAB109 were 2 µM (active) and 2.24 µM (active), respectively.
Turning to `O=C(CCNNC(=O)c1ccncc1)NCc1ccccc1`, the Potency result in the assay on DFO2036, in the assay on DIV14, with DIV17, in the assay on DIV30, in the assay with Dd2 and in the assay on ECU was “inactive” each time. The Potency result in the assay on FAB9, with GB4, in the assay on HB3, in the assay with ICS, with JCK and with N140 was “inactive” throughout. The Potency entry in the assay with P93_24, in the assay with P94_40, in the assay on PAD, in the assay on PC15, in the assay on PC26 and in the assay on PC49 was “inactive” in each case. Besides, the Potency result in the assay with SC27B and in the assay with TAB109 was “inactive” throughout.
For the molecule `COC(=O)C1=C(C)NC(C)=C(C(=O)OC(C)(C)CN(C)CCC(c2ccccc2)c2ccccc2)C1c1cccc([N+](=O)[O-])c1` (stereo not drawn), the Potency in the assay on DFO2036 was 3.55 µM (active); with DIV14 it was 3.79 µM (active); with DIV17, 3.38 µM (active); in the assay on DIV30, 4.78 µM (active); in the assay with Dd2 it was 2.24 µM (active); with ECU, 3.16 µM (active). Also, the Potency in the assay on GB4 is 2.13 µM (active); in the assay with HB3, 3.16 µM (active); in the assay with ICS, 2 µM (active); with N140, 2.51 µM (active); in the assay with P93_24 it was 2.51 µM (active); in the assay with P94_40, 2.51 µM (active). The Potency in the assay on PAD is 2.51 µM (active); in the assay on PC15, 6.31 µM (active); in the assay on PC26, 1.51 µM (active); with SC27B it was 2.24 µM (active); in the assay on TAB109 it was 3.16 µM (active).
In the case of `CC[N+](C)(C)c1cccc(O)c1`, the Potency entry in the assay with DFO2036, with DIV14, in the assay on DIV30, in the assay on Dd2, in the assay on ECU and in the assay on FAB9 was “inactive” in each case. The Potency result with GB4, with HB3, in the assay on ICS, in the assay on JCK, with N140 and with P93_24 was “inactive” each time. The Potency entry with P94_40, in the assay with PAD, in the assay with PC15, with PC26, in the assay with PC49 and in the assay on SC27B was “inactive” in each case. Besides, the Potency result with TAB109 was “inactive”.
Take `CN1CCN(C2=Nc3ccccc3Oc3ccc(Cl)cc32)CC1`: the Potency entry in the assay on DFO2036, in the assay with DIV14, in the assay on DIV17, with DIV30, in the assay on Dd2 and in the assay with ECU was “inactive” in each case. The Potency result in the assay with FAB9, in the assay on HB3, in the assay with JCK, in the assay on N140, in the assay on P93_24 and in the assay with P94_40 was “inactive” throughout. Besides, the Potency result with PAD, in the assay on PC15, in the assay on PC49, in the assay on SC27B and with TAB109 was “inactive” in each case.
As for `C[n+]1cc2c3c(ccc2c2ccc4cc5c(cc4c21)OCO5)OCO3`, the Potency result in the assay with DFO2036, in the assay on DIV17, in the assay with DIV30, in the assay on Dd2, in the assay on ECU and with FAB9 was “inactive” in each case. Also, the Potency entry with HB3, in the assay with ICS, in the assay on JCK, in the assay on N140, in the assay on P93_24 and in the assay with P94_40 was “inactive” in each case. Further, the Potency entry in the assay with PAD, in the assay on PC15, in the assay with PC49, in the assay with SC27B and in the assay on TAB109 was “inactive” each time.
On to `CN(C)C(=O)Oc1ccc[n+](C)c1`, for which the Potency result in the assay with DFO2036, in the assay on DIV14, with DIV17, in the assay with DIV30, in the assay with Dd2 and in the assay with ECU was “inactive” in each case. Moreover, the Potency result in the assay on FAB9, in the assay on GB4, in the assay on HB3, with ICS, in the assay on JCK and in the assay on N140 was “inactive” throughout. Moreover, the Potency entry in the assay with P93_24, with P94_40, with PAD, in the assay on PC15, in the assay with PC26 and in the assay with PC49 was “inactive” throughout. For the same molecule, the Potency result with SC27B and in the assay with TAB109 was “inactive” each time.
Consider `CC(C(=O)O)c1ccc(CC2CCCC2=O)cc1` (stereo not drawn), for which the Potency entry with DFO2036, in the assay on DIV14, in the assay on DIV17, with DIV30, in the assay on Dd2 and with ECU was “inactive” each time. The Potency result in the assay on FAB9, in the assay on GB4, with HB3, with ICS, with JCK and in the assay with N140 was “inactive” throughout. For the same molecule, the Potency entry with P93_24, in the assay on P94_40, in the assay with PAD, in the assay with PC15, in the assay with PC26 and in the assay with PC49 was “inactive” each time. Also, the Potency entry in the assay on SC27B and with TAB109 was “inactive” throughout.
